Source: PubChem
D3 antag – qHTS of D3 Dopamine Receptor Antagonist: qHTS; D3R cells, DiscoveRx beta-arrestin luminescence, antagonist mode; active compounds read low; max response, negative = inhibition, %; 2.5% of 360,000 active; AID 652054, 2013; in the data active means max response below about -50%; inconclusive means no clear call, values can overlap the other calls; further: on the % scale 0 is the no-effect control and ±100 the full control effect
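Cells expressing the human receptor were seeded at 1500 cells/well, incubated overnight at 37 degrees C in 5% CO2, then exposed to library compounds with dopamine controls for 90 minutes at 37 degrees C before luminescent detection.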
D3 ag – qHTS of D3 Dopamine Receptor Agonist: qHTS; 0.58% of 410,000 active; AID 652048, 2013; max activation, %; D(3) dopamine receptor (Homo sapiens), P35462; D3R DiscoveRx beta-arrestin cells, luminescence, 90 min; in the data active means max activation above about 30%; further: 0% is about no effect
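Agonist-mode cell screen: cells plated at 1500/well and incubated overnight at 37 °C, then exposed to library compounds for 90 min at 37 °C. Detection reagent was added for 30–60 min at room temperature, and luminescence was read.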
LDHA block – qHTS assay for inhibitors of human lactate dehydrogenase; purified LDHA, NADH/diaphorase-resazurin fluorescence; active compounds read low; 0.15% of 480,000 active; AID 1347041, 2019; activity change, % (values are at about 110 or 230 µM); L-lactate dehydrogenase A chain (Homo sapiens), P00338; in the data active means activity change below about -30%; inconclusive means mostly about -25% to -30%;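 further: plate controls were DMSO wells for no effect and wells without enzyme for full effect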
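Human LDH5 at 2 nM final in Tris HCl pH 7.4 with 0.06 mM NADH and 0.2 mM pyruvate, reacted 5 minutes at room temperature. Remaining NADH coupled via diaphorase/resazurin; resorufin fluorescence read at 0 and 20 minutes, normalized to enzyme-free and DMSO wells.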
PI5P4Ka inh – qHTS for Inhibitors of phosphatidylinositol 5-phosphate 4-kinase (PI5P4K) | 1.2% of 330,000 active | max response, % | PI5P4Kalpha enzyme, ADP-Glo luminescence, 60 min; active compounds read low | AID 652105, 2013 | Phosphatidylinositol 5-phosphate 4-kinase type-2 alpha (Homo sapiens), P48426; active means max response of -50% or lower; inconclusive means between -30% and -50%; inactive means -30% or higher; further: value at the top dose of about 77 µM; on the % scale 0 is the no-effect control and ±100 the full control effect
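Enzyme plus substrate dispensed, test compounds pinned in, then ATP (5 microM final) added. After 60 min at RT, ADP-Glo reagent 1 for 45 min and reagent 2 for 30 min preceded luminescence imaging.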
PI4K2A inh – qHTS for small molecular inhibitors of PI4K2A; Phosphatidylinositol 4-kinase type 2-alpha (Homo sapiens), Q9BTU6; purified PI4K2A, ADP-Glo luminescence, 1 h; active compounds read low; activity change, negative = inhibition, % at 76.9 µM; 0.13% of 420,000 active; in the data active means activity change below about -50%; inconclusive means mostly about -30% to -49%;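 further: -100% = wells without enzyme as full effect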
Target sequence (Q9BTU6 whole entry, looked up): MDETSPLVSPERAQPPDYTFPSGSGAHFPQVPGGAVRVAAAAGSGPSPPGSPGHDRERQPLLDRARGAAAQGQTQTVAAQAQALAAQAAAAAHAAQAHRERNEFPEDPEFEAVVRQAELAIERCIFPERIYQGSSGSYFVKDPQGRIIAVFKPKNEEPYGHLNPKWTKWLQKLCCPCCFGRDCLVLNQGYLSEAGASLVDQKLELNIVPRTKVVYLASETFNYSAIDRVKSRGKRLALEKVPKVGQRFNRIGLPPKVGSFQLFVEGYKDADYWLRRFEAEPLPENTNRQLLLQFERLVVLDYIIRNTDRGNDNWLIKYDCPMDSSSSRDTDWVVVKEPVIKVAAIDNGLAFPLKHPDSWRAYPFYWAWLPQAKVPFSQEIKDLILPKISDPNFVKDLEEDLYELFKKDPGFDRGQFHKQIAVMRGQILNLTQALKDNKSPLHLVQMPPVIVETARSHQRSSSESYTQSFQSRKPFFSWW
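Compounds are screened against recombinant PI4K2A using PI as substrate and ATP, the latter dispensed at 300 microM. Reactions run one hour at ambient temperature before ADP-Glo detection; full inhibition defined by wells lacking enzyme.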
* hit, by the source's call; ? = inconclusive; nt = not tested or not shown; ! = not active in a repeat. Shown are actives, neighbours in structure and some others; about 3.3% of the full set was active somewhere.

SMILES	D3 antag	D3 ag	LDHA block	PI5P4Ka inh	PI4K2A inh
COc1ccc(-c2noc(-c3cccc(Br)c3)n2)cc1	nt	nt	-1	nt	nt
CC(CN1CCCCC1)OC(=O)C1c2ccccc2Oc2ccccc21 (stereo not given)	-63*	-3	4	-2	-2
CC(C)CCNC(=O)CN(Cc1ccco1)C(=O)c1snc(C(N)=O)c1N	-14	-5	-2	-1	1
CC(C)(C)c1ccc(C(=O)Nc2ccc(O)c3c(=O)cc(-c4ccccc4Cl)oc23)cc1	33	119*	-18	6	-5
Cc1ccc(NC(=O)CSc2ncc(-c3ccc(C)c(C)c3)o2)cc1	nt	nt	-20	nt	nt
Cc1ccccc1-c1cc(C(=O)NCCC(c2ccccc2)c2ccccc2)c2ccccc2n1	nt	nt	-5	nt	nt
Cn1c(=O)c2c(ncn2Cc2cccc(OCC(F)(F)F)c2)n(C)c1=O	nt	nt	-3	nt	nt
O=C(CN1CCCCC1)Nc1nnc(-c2ccccc2)s1	23	-14	0	7	-1
CSc1nc(-c2ccccc2)nc(SC)c1C(C)=O	38	-1	-3	nt	-5
CCCCCCCCCCCCS(=O)CC(O)c1ccccc1 (stereo not given)	nt	nt	11	nt	nt
Cc1cc(Cl)ccc1NC(=O)c1nn(CC(C)C)c(=O)c2ccccc12	nt	nt	1	nt	nt
CSc1ccccc1NC(=O)c1cnn2c(C(F)(F)F)cc(-c3cccs3)nc12	nt	nt	2	nt	nt
O=C(Nc1ccc(Cl)cc1C(F)(F)F)c1ccc2ccccc2c1	nt	nt	0	nt	nt
Cc1cc(N)n2nc(-c3ccccc3)cc2n1	-6	-12	-1	-22	-54*
C=CCc1ccccc1OCC(O)CNC(C)C (stereo not given)	-60*	-58	-17	7	4
CC(=O)c1ccc(NC(=O)CSc2ccsc2[N+](=O)[O-])cc1	2	3	-12	-81*	-20
COC(=O)c1sccc1NC(=O)CSc1ccccc1NS(=O)(=O)c1ccc(Cl)cc1	-59*	2	-1	-6	4
O=C(Nc1nc2ccc(F)cc2s1)C1CCN(S(=O)(=O)c2cc([N+](=O)[O-])ccc2Cl)CC1	-7	-12	21	?	-19
COc1ccccc1CNC(=O)c1cc(=O)[nH]c2ccccc12	nt	nt	9	nt	nt
O=C(Cn1ccc2ccccc21)Nc1ccc2c(c1)OCO2	9	-3	-36*!	0	8
O=C(CN1CCCCC1)Nc1ccc(F)c(Cl)c1	-58*	-3	-5	2	3
C=CCn1c(SCC(=O)Nc2sccc2C(N)=O)nc2sc(C)c(C)c2c1=O	10	41*	0	nt	3
Cc1cc(-c2ccc(N=Nc3c(S(=O)(=O)O)cc4cc(S(=O)(=O)O)cc(N)c4c3O)c(C)c2)ccc1N=Nc1c(S(=O)(=O)O)cc2cc(S(=O)(=O)O)cc(N)c2c1O	nt	-24	nt	nt	nt
COc1ccccc1N(C(=O)Cn1nnc(-c2ccc(C)o2)n1)C(C(=O)NC1CCCC1)c1ccncc1 (stereo not given)	-53*	-18	-10	2	-4
N#Cc1cccc(/C=C/C(=O)c2cccc(N3CCOCC3)c2)c1	nt	nt	9	nt	nt
SMILES	D3 antag	D3 ag	LDHA block	PI5P4Ka inh	PI4K2A inh
Cc1c(O)cc2c(c1O)C(=O)CC(c1ccc(O)cc1)O2 (stereo not given)	10	1	2	-80*	?
CN1CCN(c2nc(-c3ccc(Cl)cc3)nc3ccccc23)CC1	-61*	-31	-2	20	-12
Cn1cccc1CC(=O)N/N=C/C=C/c1ccco1	-2	-13	8	-55*	?
CCCNC(=O)NC(=O)CN(C)C1CCCCC1	nt	nt	4	nt	nt
O=C(NC(c1ccccc1)c1cnccn1)C1CCN(CCOc2ccc(Cl)cc2Cl)CC1 (stereo not given)	-84*	-13	-3	3	2
Cc1cc(C)n(-c2ccc(=O)n(CC(=O)Nc3ccc(C(N)=O)cc3)n2)n1	nt	nt	0	nt	nt
COc1cc2c(cc1NC(=O)c1cc(-c3ccncc3)nc3ccccc13)oc1ccccc12	7	7	-6	-11	2
Cc1cccc(C(=O)Nc2ccc3c(c2)nc(CCn2ccccc2=O)n3C)c1	nt	nt	11	nt	nt
Cc1ccc([N+](=O)[O-])c(OCCN2CCNCC2)c1	-62*	27	-7	3	1
CCCCC(=O)NC(c1ccc(N(CC)CC)cc1)c1ccc2cccnc2c1O (stereo not given)	-4	32*	11	-3	0
O=C1C=CC(=O)C(C2=C3C(=O)N(CCc4ccccc4)CC(=O)N3CCC2)=C1	-72*	-1	48	-72*	-7
COc1cccc(NS(=O)(=O)c2ccc(S(=O)(=O)N3CCOCC3)cc2)c1	14	40*	0	nt	4
CN1CCC(C2(O)c3ccccc3CSc3sccc32)CC1 (stereo not given)	-67*	0	-8	5	0
CCOc1ccc(N(C(C)C(=O)N(C)Cc2ccccc2)S(C)(=O)=O)cc1 (stereo not given)	nt	nt	-6	nt	nt
CCN(CC)C(CNC(=O)c1cc(-c2ccco2)on1)c1ccccc1 (stereo not given)	nt	nt	17	nt	nt
O=C(Cc1cccs1)NC1CCSC1=O (stereo not given)	nt	nt	0	nt	nt
CC(C)NC(=O)NCc1ccc(C(=O)NC(C)c2ccc(Cl)cc2)cc1 (stereo not given)	nt	nt	12	nt	nt
CCN(C(=O)COC(=O)c1cc(=O)c2ccccc2o1)c1cccc2ccccc12	nt	nt	0	nt	nt
CCN(CC)CCOc1ccc(/C(=C(\Cl)c2ccccc2)c2ccccc2)cc1	-65*	nt	-3	-1	2
CCC(C)NCCCOc1cc(Cl)ccc1Cl (stereo not given)	-77*	-6	-13	1	12
CCC(C)[C@H](N)c1nnc(SCC(=O)Nc2cc(C)ccc2C)o1 (stereo not given in full)	nt	nt	2	nt	nt
Cc1ccc(NC(=O)CN2CC(C)SC2=NC2CCCCC2)cc1 (stereo not given)	-96*!	-16	-8	8	-5
Cc1cccc(S(=O)Cc2ccc(C(=O)NC3CCN(Cc4ccccc4)CC3)o2)c1 (stereo not given)	-67*	-21	-2	0	6
C=C1c2cccc(O)c2C(=O)C2C(=O)[C@]3(O)C(=O)C(C(N)=O)C(=O)[C@@H](N(C)C)[C@@H]3[C@@H](O)[C@H]12 (stereo not given in full)	15	18	-12	-71*	?
Cc1ccc(-c2nc3n(n2)C(CC(=O)Nc2ccc(C(C)C)cc2)C(=O)N3)cc1 (stereo not given)	nt	nt	1	nt	nt
CCn1cnc2c1c(=O)n(CC(=O)c1cc(C)n(C)c1C)c(=O)n2Cc1ccccc1	nt	nt	-15	nt	nt
